Measured values reported in PubChem BioAssay (Tox21).
Results filed as inconclusive are left out. Calls of active or inactive are those of the source. Unless noted, calls come from the whole dose curve; as a rule, active = well fitted curve in the direction sought with a large enough effect in the repeat runs; inconclusive = weak or mixed curves; inactive = no such curve, though single readings can be large; an effect the other way counts as inactive or inconclusive.

Tests used:
[1] = target: Aryl hydrocarbon receptor (Homo sapiens) (UniProt P35869); test: qHTS assay to identify small molecule that activate the aryl hydrocarbon receptor (AhR) signaling pathway (AID 743085);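 note: HG2L7.5c1 human HepG2 liver cells with stably integrated DRE-driven firefly reporter; series mostly up to about 70 µM; nearly all actives have a fitted effect of over 15% in size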
In short: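 24 h compound exposure, 37C, HepG2-derived HG2L7.5c1 cells with DRE-responsive luciferase. Readouts: fluorescence viability, then luminescence at room temperature after 30 min.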

[2] = qHTS assay to identify small molecule that activate the aryl hydrocarbon receptor (AhR) signaling pathway - cell viability counter screen (AID 743086);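 note: HepG2 liver cells carrying the AhR DRE luciferase reporter; series mostly up to about 70 µM; nearly all actives have a fitted effect of over 45% in size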
In short: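 HepG2-AhR-luc (HG2L7.5c1) cells, 4000/well, treated 24 h at 37 C with compound; viability measured as CellTiter-Fluor fluorescence after 30 min in the same wells as the luciferase read.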

[3] = target: Peroxisome proliferator-activated receptor gamma (Homo sapiens) (UniProt P37231); test: qHTS assay to identify small molecule agonists of the peroxisome proliferator-activated receptor gamma (PPARg) signaling pathway (AID 743094; active = well fitted activation curve with a large enough effect in the signal ratio in the repeat runs, not every such curve was filed as active; the % refers to the signal ratio)
In short: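 HEK293H PPARg-bla cells, 5 h settle at 37C/5% CO2; compound (DMSO) 17 h, 37C; B/G FRET substrate 1 h RT; fluorescence intensity read-out. qHTS format.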

[4] = target: Peroxisome proliferator-activated receptor gamma (Homo sapiens) (UniProt P37231); test: qHTS assay to identify small molecule antagonists of the peroxisome proliferator-activated receptor gamma (PPARg) signaling pathway (AID 743191; calls by dose curve; note: series mostly up to about 63 µM; nearly all actives have a fitted effect of over 30% in size)
In short: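 GeneBLAzer PPARg UAS-bla HEK293H cells, 5 h post-plating, exposed to compounds 17 h at 37C. LiveBLAzer B/G FRET substrate added for 1 h at room temperature; beta-lactamase reporter read by fluorescence intensity.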

[5] = qHTS assay to identify small molecule antagonists of the peroxisome proliferator-activated receptor gamma (PPARg) signaling pathway - cell viability counter screen (AID 743194); note: nearly all actives have a fitted effect of over 55% in size
In short: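 Cytotoxicity counter screen in PPARg-bla HEK293H cells, same wells as reporter assay. Compounds plus 50 nM rosiglitazone (final) for 17 h at 37 C, then viability read by CellTiter-Glo luminescence.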

[6] = qHTS assay for small molecule agonists of the antioxidant response element (ARE) signaling pathway (AID 743202; active = well fitted activation curve with a large enough effect in the signal ratio in the repeat runs, not every such curve was filed as active; the % refers to the signal ratio)
In short: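 HepG2 ARE-bla reporter line, 2,000 cells/well; 5 h preincubation 37 C/5% CO2; compound (DMSO) 16 h 37 C; B/G FRET substrate 2 h RT; fluorescence intensity.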

[7] = qHTS assay for small molecule agonists of the antioxidant response element (ARE) signaling pathway - cell viability counter screen (AID 743203; calls by dose curve; note: nearly all actives have a fitted effect of over 55% in size)
In short: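 Luminescence read-out (CellTiter-Glo, 30 min at room temperature) measured cell viability in the same wells as the ARE beta-lactamase reporter. HepG2 ARE-bla cells were treated with compounds for 16 hrs at 37C/5% CO2.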

[8] = qHTS assay for small molecule activators of the heat shock response signaling pathway - cell viability counter screen (AID 743209); note: nearly all actives have a fitted effect of over 50% in size
In short: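 HSE-bla HeLa; 1500 cells/well; overnight 37 C, 5% CO2; compound 5 h 37 C; LiveBLAzer B/G substrate 2.5 h RT; CellTiter-Glo 30 min RT; luminescence.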

[9] = target: Peroxisome proliferator-activated receptor delta (Homo sapiens) (UniProt Q03181); test: qHTS assay to identify small molecule agonists of the peroxisome proliferator-activated receptor delta (PPARd) signaling pathway (AID 743212; calls by dose curve)
In short: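 Read-out: beta-lactamase FRET fluorescence after 2 h room-temperature incubation with LiveBLAzer B/G substrate. Cells were HEK293H carrying a UAS-bla reporter for PPARd, treated at 37 C with DMSO-dissolved compounds.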

[10] = target: Peroxisome proliferator-activated receptor delta (Homo sapiens) (UniProt Q03181); test: qHTS assay to identify small molecule antagonists of the peroxisome proliferator-activated receptor delta (PPARd) signaling pathway (AID 743215; active = well fitted inhibition curve with a large enough effect in the signal ratio in the repeat runs, not every such curve was filed as active; the % refers to the signal ratio;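 note: cells stimulated with agonist L165041 at 300 nM final during compound exposure; series mostly up to about 62 µM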)
In short: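 HEK293H GeneBLAzer PPARd UAS-bla reporter cells; cpd + L165041 300 nM final, 17 h 37 C; LiveBLAzer B/G FRET substrate 2 h RT; fluorescence intensity read-out. Antagonist mode.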

[11] = qHTS assay to identify small molecule agonists of the farnesoid-X-receptor (FXR) signaling pathway - cell viability counter screen (AID 743218); note: nearly all actives have a fitted effect of over 45% in size
In short: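 Luminescence from CellTiter-Glo, read after 30 min at RT, reports viability of GeneBLAzer FXR-UAS-bla HEK 293T cells treated 16 h with compounds in the wells used for the beta-lactamase reporter.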

[12] = qHTS assay to identify small molecule antagonists of the farnesoid-X-receptor (FXR) signaling pathway - cell viability counter screen (AID 743221; active = well fitted cell-killing curve with a large enough effect in the repeat runs, not every such curve was filed as active; note: nearly all actives have a fitted effect of over 50% in size)
In short: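 In GeneBLAzer FXR-UAS-bla HEK 293T cells stimulated with 50 uM chenodeoxycholic acid (final), compounds acted for 16 h at 37 C. Viability was assessed afterwards by CellTiter-Glo luminescence.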

[13] = target: Vitamin D3 receptor (Homo sapiens) (UniProt P11473); test: qHTS assay to identify small molecule agonists of the vitamin D receptor (VDR) signaling pathway (AID 743222; calls by dose curve)
In short: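 Beta-lactamase reporter readout (LiveBLAzer B/G FRET, 2 h RT) in VDR-bla cells after 16 h compound treatment at 37C, 5% CO2; cells pre-incubated 4 h before pin transfer of DMSO solutions.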

[14] = target: Vitamin D3 receptor (Homo sapiens) (UniProt P11473); test: qHTS assay to identify small molecule antagonists of the vitamin D receptor (VDR) signaling pathway (AID 743223; active = well fitted inhibition curve with a large enough effect in the signal ratio in the repeat runs, not every such curve was filed as active; the % refers to the signal ratio)
In short: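 Agonist 1alpha,25-dihydroxyvitamin D3 (3 nM in well) was added with each compound to VDR-bla cells preincubated 4 h. Cells stood 16 h at 37C, then FRET substrate 2 h at room temperature; fluorescence intensity recorded.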

[15] = qHTS assay to identify small molecule agonists of the vitamin D receptor (VDR) signaling pathway - cell viability counter screen (AID 743224); note: series mostly up to about 63 µM; nearly all actives have a fitted effect of over 50% in size
In short: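 Cytotoxicity counter screen: VDR-bla cells, 16 h compound exposure at 37C, 5% CO2; CellTiter-Glo luminescence, 30 min RT, same wells as bla read.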

[16] = qHTS assay for small molecule activators of the heat shock response signaling pathway (AID 743210; active = well fitted activation curve with a large enough effect in the signal ratio in the repeat runs, with a control signal flat, not every such curve was filed as active; the % refers to the signal ratio;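 note: HeLa cells with beta-lactamase reporter driven by heat shock elements; series mostly up to about 63 µM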)
In short: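 Beta-lactamase reporter read-out: FRET substrate fluorescence after 2.5 h at RT, following 5 h compound treatment at 37 C of HeLa cells carrying HSE-driven bla reporter; quantitative HTS format.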

[17] = qHTS assay to identify small molecule agonists of the peroxisome proliferator-activated receptor delta (PPARd) signaling pathway - cell viability counter screen (AID 743211); note: nearly all actives have a fitted effect of over 55% in size
In short: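 Luminescent ATP viability assay (CellTiter-Glo, 30 min RT) in UAS-bla HEK293H cells carrying the PPAR delta reporter construct, 3000 cells/well, after a 17 h compound treatment at 37 C.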

[18] = qHTS assay to identify small molecule antagonists of the peroxisome proliferator-activated receptor delta (PPARd) signaling pathway - cell viability counter screen (AID 743213); note: nearly all actives have a fitted effect of over 50% in size
In short: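 PPARd-bla HEK293H cells (3000/well) got compound plus 300 nM L165041 agonist for 17 h at 37 C. Viability in the same wells came from CellTiter-Glo luminescence after 30 min at room temperature.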

[19] = target: Bile acid receptor (Homo sapiens) (UniProt Q96RI1); test: qHTS assay to identify small molecule antagonists of the farnesoid-X-receptor (FXR) signaling pathway (AID 743217; active = well fitted inhibition curve with a large enough effect in the signal ratio in the repeat runs, not every such curve was filed as active; the % refers to the signal ratio)
In short: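 Read-out: beta-lactamase FRET fluorescence (LiveBLAzer B/G substrate, 2 h, room temperature) in GeneBLAzer FXR-UAS-bla HEK 293T cells. Compounds were co-dosed with 50 uM chenodeoxycholic acid (final) and incubated 16 h at 37 °C.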

[20] = target: Bile acid receptor (Homo sapiens) (UniProt Q96RI1); test: qHTS assay to identify small molecule agonists of the farnesoid-X-receptor (FXR) signaling pathway (AID 743220; active = well fitted activation curve with a large enough effect in the signal ratio in the repeat runs, not every such curve was filed as active; the % refers to the signal ratio)
In short: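 FXR-UAS-bla HEK 293T cells carrying a UAS-driven beta-lactamase reporter were plated for 5 h at 37C/5% CO2, then exposed to DMSO-dissolved Tox21 10K compounds for 16 h at 37C. A LiveBLAzer B/G FRET substrate was loaded for 2 h at room temperature before fluorescence reading.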

Measured: Potency

Sequence of Vitamin D3 receptor (Homo sapiens) (P11473 whole entry, looked up): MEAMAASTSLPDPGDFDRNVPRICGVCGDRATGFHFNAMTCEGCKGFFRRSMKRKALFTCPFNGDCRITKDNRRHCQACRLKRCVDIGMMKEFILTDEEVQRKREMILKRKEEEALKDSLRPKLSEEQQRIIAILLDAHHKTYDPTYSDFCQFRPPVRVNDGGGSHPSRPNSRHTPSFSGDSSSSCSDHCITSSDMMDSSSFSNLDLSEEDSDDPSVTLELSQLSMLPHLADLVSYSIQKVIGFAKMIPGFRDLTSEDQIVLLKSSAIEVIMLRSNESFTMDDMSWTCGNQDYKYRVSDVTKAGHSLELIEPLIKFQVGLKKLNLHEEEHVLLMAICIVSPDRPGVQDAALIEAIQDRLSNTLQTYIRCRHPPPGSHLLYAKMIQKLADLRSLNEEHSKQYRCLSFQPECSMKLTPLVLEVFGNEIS
Sequence of Bile acid receptor (Homo sapiens) (Q96RI1 whole entry, looked up): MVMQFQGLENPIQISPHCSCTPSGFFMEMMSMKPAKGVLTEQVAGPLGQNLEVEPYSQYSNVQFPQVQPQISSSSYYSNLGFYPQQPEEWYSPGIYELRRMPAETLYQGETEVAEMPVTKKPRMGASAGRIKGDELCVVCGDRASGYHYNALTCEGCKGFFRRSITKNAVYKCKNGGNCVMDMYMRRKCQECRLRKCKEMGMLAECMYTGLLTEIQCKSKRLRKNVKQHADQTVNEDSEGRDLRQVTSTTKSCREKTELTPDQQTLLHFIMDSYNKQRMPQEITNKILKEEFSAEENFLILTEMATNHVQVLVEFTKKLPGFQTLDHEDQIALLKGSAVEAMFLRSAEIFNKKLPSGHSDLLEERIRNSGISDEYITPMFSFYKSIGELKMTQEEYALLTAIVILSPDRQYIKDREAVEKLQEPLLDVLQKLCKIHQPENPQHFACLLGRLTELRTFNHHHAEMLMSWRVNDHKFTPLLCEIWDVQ
Sequence of Peroxisome proliferator-activated receptor gamma (Homo sapiens) (P37231 whole entry, looked up): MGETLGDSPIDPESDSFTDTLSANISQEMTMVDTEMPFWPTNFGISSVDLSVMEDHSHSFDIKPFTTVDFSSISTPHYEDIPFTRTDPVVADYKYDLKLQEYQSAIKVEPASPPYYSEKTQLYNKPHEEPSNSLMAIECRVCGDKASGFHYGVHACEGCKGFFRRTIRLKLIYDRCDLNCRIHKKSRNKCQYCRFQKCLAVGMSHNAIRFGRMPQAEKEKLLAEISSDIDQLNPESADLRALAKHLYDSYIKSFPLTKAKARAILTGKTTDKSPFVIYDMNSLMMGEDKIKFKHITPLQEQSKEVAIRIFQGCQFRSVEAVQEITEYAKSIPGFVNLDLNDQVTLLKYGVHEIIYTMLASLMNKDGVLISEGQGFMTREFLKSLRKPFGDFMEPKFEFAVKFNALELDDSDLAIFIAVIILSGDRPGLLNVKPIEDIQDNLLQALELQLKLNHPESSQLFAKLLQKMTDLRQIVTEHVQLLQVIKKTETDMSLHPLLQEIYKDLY
Sequence of Peroxisome proliferator-activated receptor delta (Homo sapiens) (Q03181 whole entry, looked up): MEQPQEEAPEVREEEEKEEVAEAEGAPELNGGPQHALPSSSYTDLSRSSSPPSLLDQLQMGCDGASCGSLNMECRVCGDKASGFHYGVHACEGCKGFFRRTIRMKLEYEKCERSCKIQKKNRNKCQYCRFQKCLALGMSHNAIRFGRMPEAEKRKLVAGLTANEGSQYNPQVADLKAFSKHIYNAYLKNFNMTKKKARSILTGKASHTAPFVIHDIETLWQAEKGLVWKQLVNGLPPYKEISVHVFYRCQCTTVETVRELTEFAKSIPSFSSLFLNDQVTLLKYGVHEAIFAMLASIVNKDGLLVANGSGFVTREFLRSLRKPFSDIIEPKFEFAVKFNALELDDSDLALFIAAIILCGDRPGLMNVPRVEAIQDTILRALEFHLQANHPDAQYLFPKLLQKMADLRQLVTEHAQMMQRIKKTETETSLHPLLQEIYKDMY
Sequence of Aryl hydrocarbon receptor (Homo sapiens) (P35869 whole entry, looked up): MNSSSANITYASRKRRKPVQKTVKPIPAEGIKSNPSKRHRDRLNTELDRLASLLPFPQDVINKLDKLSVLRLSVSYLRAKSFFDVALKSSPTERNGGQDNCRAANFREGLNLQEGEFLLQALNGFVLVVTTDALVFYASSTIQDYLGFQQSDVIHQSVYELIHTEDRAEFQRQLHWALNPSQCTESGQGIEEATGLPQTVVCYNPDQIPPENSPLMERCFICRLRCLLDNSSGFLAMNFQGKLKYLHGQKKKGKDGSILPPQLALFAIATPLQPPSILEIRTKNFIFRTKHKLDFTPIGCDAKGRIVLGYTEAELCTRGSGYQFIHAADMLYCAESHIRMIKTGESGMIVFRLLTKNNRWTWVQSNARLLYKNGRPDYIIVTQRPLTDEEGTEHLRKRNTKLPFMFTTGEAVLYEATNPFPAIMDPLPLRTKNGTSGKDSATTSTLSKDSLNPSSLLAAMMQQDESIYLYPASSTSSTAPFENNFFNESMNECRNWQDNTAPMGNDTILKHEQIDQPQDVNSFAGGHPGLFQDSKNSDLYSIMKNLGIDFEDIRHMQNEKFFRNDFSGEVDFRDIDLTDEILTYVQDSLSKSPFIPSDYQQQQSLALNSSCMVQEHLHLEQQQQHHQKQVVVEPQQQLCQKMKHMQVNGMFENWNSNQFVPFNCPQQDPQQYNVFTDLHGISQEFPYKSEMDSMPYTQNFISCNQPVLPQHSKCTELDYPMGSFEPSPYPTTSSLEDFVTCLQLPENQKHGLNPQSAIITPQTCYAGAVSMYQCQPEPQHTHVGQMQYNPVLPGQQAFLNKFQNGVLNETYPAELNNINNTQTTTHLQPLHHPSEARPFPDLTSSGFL

C/C=C(\C)C(=O)OC/C=C(\C)CCC=C(C)C
inactive: [1] | [2] | [3] | [4] | [5] | [6] | [7] | [8] | [9] | [10] | [11] | [12] | [13] | [14] | [15]

CC(C)OCCO
inactive: [1] | [2] | [3] | [4] | [5] | [6] | [7] | [8] | [16] | [11] | [12] | [14] | [15]

COc1cc2nc(N3CCN(C(=O)C4CCCO4)CC3)nc(N)c2cc1OC (stereo not given)
inactive: [1] | [2] | [3] | [4] | [5] | [6] | [7] | [8] | [16] | [17] | [9] | [18] | [10] | [11] | [12]

CC(CC(=O)Cl)CC(C)(C)C (stereo not given)
inactive: [1] | [2] | [3] | [4] | [5] | [6] | [7] | [8] | [18] | [11] | [13] | [15]

O=c1c(O)c(O)c1=O
inactive: [1] | [2] | [3] | [4] | [5] | [6] | [7] | [8] | [16] | [17] | [9] | [18] | [10] | [11] | [12] | [14] | [15]

CCOC(=O)CC
inactive: [1] | [2] | [3] | [4] | [5] | [6] | [7] | [8] | [16] | [9] | [10] | [19] | [20] | [12] | [15]

Nc1ccc(C(=O)NCC(=O)O)cc1
inactive: [1] | [2] | [3] | [4] | [5] | [6] | [7] | [8] | [16] | [17] | [9] | [18] | [10] | [11] | [13] | [14] | [15]

CCOC(=O)[C@H](CCc1ccccc1)N[C@H]1CS[C@H](c2cccs2)CN(CC(=O)O)C1=O
inactive: [1] | [2] | [3] | [4] | [5] | [6] | [7] | [8] | [16] | [9] | [18] | [10] | [11] | [12] | [15]

O=C(O)CCC(=O)Nc1ccc(S(=O)(=O)Nc2nccs2)cc1
inactive: [1] | [2] | [3] | [4] | [5] | [6] | [7] | [8] | [16] | [17] | [9] | [18] | [10] | [19] | [11] | [12] | [13] | [14] | [15]

C[C@H]1COc2c(C3(N)CC3)c(F)cc3c(=O)c(C(=O)O)cn1c23
inactive: [1] | [2] | [3] | [4] | [5] | [6] | [7] | [8] | [16] | [17] | [9] | [18] | [10] | [19] | [11] | [20] | [12] | [13] | [15]

COc1cc(C(=O)NC2CCCNC2)cc(OC)c1OC (stereo not given)
inactive: [1] | [2] | [3] | [4] | [5] | [6] | [7] | [8] | [16] | [17] | [19] | [11] | [20] | [12] | [13] | [14] | [15]

N#CC1(N)CCCCC1
inactive: [1] | [2] | [3] | [4] | [5] | [6] | [7] | [8] | [16] | [17] | [18] | [11] | [14] | [15]

CN1CCN(C(=O)C2CCCCC2)CC1
inactive: [1] | [2] | [3] | [4] | [5] | [6] | [7] | [8] | [16] | [17] | [9] | [18] | [10] | [19] | [11] | [20] | [12] | [13] | [15]

C=CCn1cc[n+](C)c1
inactive: [1] | [2] | [3] | [4] | [5] | [6] | [7] | [8] | [16] | [17] | [18] | [11] | [14] | [15]

C/C=C(\C)C=O
inactive: [1] | [2] | [3] | [4] | [5] | [6] | [7] | [8] | [16] | [17] | [9] | [18] | [10] | [19] | [11] | [20] | [12] | [13] | [14] | [15]

COC(=O)C(c1ccccc1Cl)N1CCc2sccc2C1 (stereo not given)
inactive: [1] | [2] | [3] | [4] | [5] | [6] | [7] | [8] | [16] | [17] | [9] | [18] | [10] | [11] | [12] | [13] | [15]

Nc1cc(S(=O)(=O)O)ccc1O
inactive: [1] | [2] | [3] | [4] | [5] | [6] | [7] | [8] | [16] | [17] | [9] | [18] | [10] | [11] | [12] | [13] | [15]
